# PubChem BioAssay (NCATS)
# Results filed as inconclusive are left out. A call without a number means that no potency is given here. The source made the active and inactive calls. Unless noted, calls come from the whole dose curve; as a rule, active = well fitted curve in the direction sought with a large enough effect; inconclusive = small, poorly fitted or top-dose-only effect, or another doubt; inactive = no such curve, though single readings can be large; an effect the other way counts as inactive or inconclusive.
# Experiments:
# [1] = target: Glucocorticoid receptor (Homo sapiens) (UniProt P04150); test: GR-GFP Redistribution (AID 450;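 active = compounds whose dose series gives a full or clear partial fitted curve of increased nuclear translocation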; note: potency is the fitted concentration of half-maximal effect); details: U2OS GR-GFP nuclear translocation, laser cytometry, 2 h
# Chain of Glucocorticoid receptor (Homo sapiens) (P04150 whole entry, looked up, the tested form may be a part): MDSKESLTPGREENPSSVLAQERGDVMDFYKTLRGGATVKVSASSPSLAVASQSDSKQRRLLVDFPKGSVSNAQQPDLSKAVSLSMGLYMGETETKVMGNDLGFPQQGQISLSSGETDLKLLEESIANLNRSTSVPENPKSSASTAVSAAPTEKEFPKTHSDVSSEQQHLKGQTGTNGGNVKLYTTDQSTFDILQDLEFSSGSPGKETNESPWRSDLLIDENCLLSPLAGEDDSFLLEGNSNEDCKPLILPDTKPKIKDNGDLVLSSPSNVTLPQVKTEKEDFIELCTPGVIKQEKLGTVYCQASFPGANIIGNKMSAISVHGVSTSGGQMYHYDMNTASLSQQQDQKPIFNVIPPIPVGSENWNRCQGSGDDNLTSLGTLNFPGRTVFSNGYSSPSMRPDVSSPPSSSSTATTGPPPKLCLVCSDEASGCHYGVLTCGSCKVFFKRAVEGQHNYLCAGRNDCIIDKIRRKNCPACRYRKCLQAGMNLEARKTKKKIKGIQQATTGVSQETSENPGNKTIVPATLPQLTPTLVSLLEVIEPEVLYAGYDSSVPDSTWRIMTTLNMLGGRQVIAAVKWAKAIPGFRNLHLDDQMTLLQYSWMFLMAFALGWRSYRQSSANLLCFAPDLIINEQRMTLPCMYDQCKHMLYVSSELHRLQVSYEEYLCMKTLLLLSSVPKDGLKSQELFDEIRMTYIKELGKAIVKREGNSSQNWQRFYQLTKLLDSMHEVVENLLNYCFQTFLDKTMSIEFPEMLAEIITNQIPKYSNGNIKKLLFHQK
# [2] = target: Mitogen-activated protein kinase 10 (Mus musculus) (UniProt Q61831); test: JNK3 AlphaScreen Assay (AID 530; active = well fitted curve in either direction with a large enough effect, not every such curve was filed as active;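 note: kinase came from lysate of stimulated human HepG2 cells; signal reports phosphorylation of biotinylated GST-cJun 1-79 at Ser73 with 10 µM ATP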)
# Outline: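 Activity was read by AlphaScreen after JNK3-containing HepG2 lysate (cytokine pre-activated) phosphorylated biotinylated GST-cJun with 10 uM ATP at room temperature. Phospho-Ser73 cJun antibody with Protein-A acceptor beads provided detection.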
# [3] = target: 3',5'-cyclic-AMP phosphodiesterase 4B (Homo sapiens) (UniProt Q07343); test: qHTS Assay for Inhibitors of PDE-IV (AID 607; active = well fitted activation curve with a large enough effect in the main read-out, with a control signal flat, not every such curve was filed as active)
# Chain of 3',5'-cyclic-AMP phosphodiesterase 4B (Homo sapiens) (Q07343 whole entry, looked up): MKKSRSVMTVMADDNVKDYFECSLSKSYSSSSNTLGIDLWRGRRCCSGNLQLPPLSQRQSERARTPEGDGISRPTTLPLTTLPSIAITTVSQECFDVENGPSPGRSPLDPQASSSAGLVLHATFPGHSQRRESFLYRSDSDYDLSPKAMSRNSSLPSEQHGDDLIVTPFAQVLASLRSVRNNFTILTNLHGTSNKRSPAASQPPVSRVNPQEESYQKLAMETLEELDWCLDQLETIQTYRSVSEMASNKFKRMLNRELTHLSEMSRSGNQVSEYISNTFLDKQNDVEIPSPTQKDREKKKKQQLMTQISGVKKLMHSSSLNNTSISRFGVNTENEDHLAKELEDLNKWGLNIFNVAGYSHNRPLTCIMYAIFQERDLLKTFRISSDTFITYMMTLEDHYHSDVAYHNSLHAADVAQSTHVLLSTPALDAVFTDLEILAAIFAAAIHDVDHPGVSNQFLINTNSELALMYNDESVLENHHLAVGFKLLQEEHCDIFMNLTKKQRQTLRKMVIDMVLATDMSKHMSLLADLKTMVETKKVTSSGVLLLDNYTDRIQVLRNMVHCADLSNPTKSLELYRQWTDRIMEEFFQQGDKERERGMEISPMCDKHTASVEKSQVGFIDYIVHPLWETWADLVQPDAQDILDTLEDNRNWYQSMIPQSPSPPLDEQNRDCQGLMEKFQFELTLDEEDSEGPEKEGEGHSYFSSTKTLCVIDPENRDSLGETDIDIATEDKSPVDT
# Outline: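 The readout is membrane depolarisation from a cAMP-sensing CNG channel, detected with a potential dye at ex 535/em 590. Cells were HEK293-derived (endogenous PDE-IV) at 1000 cells/well, titrated up to 22.9 uM final.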
# [4] = qHTS Assay for Lipid Storage Modulators (AID 1519; calls by dose curve); details: Drosophila S3 cells, BODIPY lipid droplet/cell ratio, laser cytometry, cells loaded with oleic acid; for activity change, negative = inhibition: at 57.5 µM (top of the series)
# Outline: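 Cells seeded at 5,000 per well were treated with compounds over a concentration series and loaded with oleic acid (400 uM, as added). Lipid droplet fluorescence (488 nm excitation, 500-530 nm channel) was read by laser-scanning cytometry and normalized to 20 uM Triacsin C.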
# [5] = target: Ubiquitin carboxyl-terminal hydrolase 1 (Homo sapiens) (UniProt O94782); test: Inhibitors of USP1/UAF1: Pilot qHTS (AID 504865);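 note: rhodamine fluorescence freed from ubiquitin-rhodamine substrate followed over time; top concentration of the series differs between compounds; nearly all actives have a fitted effect of over 35% in size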
# Chain of Ubiquitin carboxyl-terminal hydrolase 1 (Homo sapiens) (O94782 whole entry, looked up): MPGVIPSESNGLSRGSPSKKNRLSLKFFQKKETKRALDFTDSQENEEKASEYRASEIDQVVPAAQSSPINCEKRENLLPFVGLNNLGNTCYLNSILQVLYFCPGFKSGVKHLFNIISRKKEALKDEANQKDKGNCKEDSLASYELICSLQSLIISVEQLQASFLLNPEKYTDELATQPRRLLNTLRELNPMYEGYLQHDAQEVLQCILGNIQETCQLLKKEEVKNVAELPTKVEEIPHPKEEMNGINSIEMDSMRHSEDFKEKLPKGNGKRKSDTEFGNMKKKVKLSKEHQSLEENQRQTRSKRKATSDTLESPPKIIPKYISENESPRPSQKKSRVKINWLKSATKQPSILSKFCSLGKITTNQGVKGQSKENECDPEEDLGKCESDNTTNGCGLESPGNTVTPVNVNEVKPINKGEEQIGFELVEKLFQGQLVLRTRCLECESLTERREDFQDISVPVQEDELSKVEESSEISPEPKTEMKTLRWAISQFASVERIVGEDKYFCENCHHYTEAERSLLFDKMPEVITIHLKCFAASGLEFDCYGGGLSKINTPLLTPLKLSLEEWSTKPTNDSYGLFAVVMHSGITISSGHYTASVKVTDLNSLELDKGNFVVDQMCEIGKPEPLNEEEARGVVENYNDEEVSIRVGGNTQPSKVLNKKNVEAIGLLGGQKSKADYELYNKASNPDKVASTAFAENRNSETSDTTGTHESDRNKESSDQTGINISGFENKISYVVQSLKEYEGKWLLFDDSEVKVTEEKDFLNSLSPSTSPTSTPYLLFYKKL
# Outline: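 USP1/UAF1 complex (1nM) preincubated with compound 15 min at room temperature, then Ub-Rho substrate (150nM final) added. Fluorescence read kinetically at 480/540 nm, 6 reads every 60 seconds. Buffer: 50mM HEPES pH 7.8, 0.5mM EDTA, 0.1 mg/ml BSA, 1mM TCEP, 0.01% Tween-20.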
# [6] = target: DNA dC->dU-editing enzyme APOBEC-3G (Homo sapiens) (UniProt Q9HC16); test: qHTS for inhibitors of Vif-A3G interactions: Validation (AID 588379)
# Chain of DNA dC->dU-editing enzyme APOBEC-3G (Homo sapiens) (Q9HC16 whole entry, looked up): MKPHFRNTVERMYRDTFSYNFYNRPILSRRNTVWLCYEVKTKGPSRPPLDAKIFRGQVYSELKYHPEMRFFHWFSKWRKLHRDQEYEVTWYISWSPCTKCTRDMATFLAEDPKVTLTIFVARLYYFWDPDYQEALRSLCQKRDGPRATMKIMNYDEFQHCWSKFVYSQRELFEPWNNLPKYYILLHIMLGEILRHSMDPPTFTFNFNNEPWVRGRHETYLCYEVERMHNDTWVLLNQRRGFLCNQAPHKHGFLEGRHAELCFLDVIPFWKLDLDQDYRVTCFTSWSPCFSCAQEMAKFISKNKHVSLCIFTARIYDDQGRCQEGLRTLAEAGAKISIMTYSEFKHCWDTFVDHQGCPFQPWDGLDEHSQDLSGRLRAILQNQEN
# Outline: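 Yellow fluorescence (Ex 488, Em 500-530) of Vif-coexpressing HeLa A3G-eYFP cells, scanned by Acumen cytometer, reports blocked A3G degradation. Cells plated at 700/well overnight at 37 deg C before compound addition, then a further overnight compound incubation at 37 deg C.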
# [7] = tested on: Zika virus NS2B-NS3 protease; test: Primary screen GU AMC qHTS for Zika virus inhibitors (AID 1347154); note: nearly all actives have a fitted effect of over 70% in size
# Outline: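 Unlinked Zika NS2B hydrophilic domain–NS3 protease complex at 25 nM in 10 mM Tris-HCl pH 8.0, 0.01% Tween 20, with an AMC peptide substrate. Fluorescence change (340/450 nm) over 15 min at room temperature, normalized to controls, fitted to 4-parameter Hill.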
# [8] = Primary qHTS for small molecule stabilizers of the endoplasmic reticulum resident proteome: Secreted ER Calcium Modulated Protein (SERCaMP) assay (AID 1508630)
# Outline: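 The SH-SY5Y reporter protocol was run at 3 concentrations up to 38.3 uM (primary) or 11 concentrations (follow-up): 16 h compound, 100 nM thapsigargin for 4 h, then extracellular luciferase luminescence.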
# [9] = target: Glucocorticoid receptor (Homo sapiens) (UniProt P04150); test: GR-EFC Redistribution (AID 451; calls by dose curve; note: potency is the fitted concentration of half-maximal effect); details: CHO-K1 GR-EFC translocation, beta-gal luminescence, 2 h
# Outline: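 CHO-K1 cells expressing nuclear EA and GR-ED fragments of b-gal; compounds titrated up to 46 uM final, 2 h at 37 C. GR nuclear translocation read as complemented b-gal luminescence after 1 h RT detection.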
# [10] = AP1 Signaling Pathway (AID 357; active = well fitted curve in either direction with a large enough effect, not every such curve was filed as active;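 note: ME-180 reporter cells stimulated with EGF at its EC50 level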)
# Outline: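 In this screen, ME-180 cells in Opti-MEM with 0.5% dialyzed FBS received EC50 EGF and compound titrations for 5 h. AP-1 reporter beta-lactamase was detected via CCF4 ratio, giving AC50 for positive and negative modulators.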
# [11] = target: Cytochrome P450 1A2 (Homo sapiens) (UniProt P05177); test: p450-cyp1a2 (AID 410; calls by dose curve; note: potency is the fitted concentration of half-maximal effect)
# Chain of Cytochrome P450 1A2 (Homo sapiens) (P05177 whole entry, looked up): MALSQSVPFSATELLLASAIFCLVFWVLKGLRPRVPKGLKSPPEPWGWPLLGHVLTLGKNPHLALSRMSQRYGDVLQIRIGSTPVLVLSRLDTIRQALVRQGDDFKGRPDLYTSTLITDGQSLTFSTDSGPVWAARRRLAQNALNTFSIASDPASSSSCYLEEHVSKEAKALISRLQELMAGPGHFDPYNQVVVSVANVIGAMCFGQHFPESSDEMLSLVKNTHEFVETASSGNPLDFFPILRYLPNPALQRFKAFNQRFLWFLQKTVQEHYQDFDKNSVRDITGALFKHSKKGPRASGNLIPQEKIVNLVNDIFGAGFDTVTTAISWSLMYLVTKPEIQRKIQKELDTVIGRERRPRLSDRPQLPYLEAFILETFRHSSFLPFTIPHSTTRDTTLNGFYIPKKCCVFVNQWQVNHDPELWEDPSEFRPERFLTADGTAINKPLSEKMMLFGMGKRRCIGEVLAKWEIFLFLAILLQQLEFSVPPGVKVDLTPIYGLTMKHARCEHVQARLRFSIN
# Outline: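 Luminescent demethylation readout: Luciferin-ME (100uM, equal to Km) turned over by 20nM CYP1A2 for 60 min at room temperature after NADPH regeneration addition, following 10 min compound preincubation. Normalization used 57 uM furafylline as full inhibition.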
# [12] = NFAT Signaling Pathway (AID 444; active = well fitted curve in either direction with a large enough effect, not every such curve was filed as active;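 note: carbachol stimulus at about its EC50 of 1 µM final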); details: Jurkat NFAT-bla M1, carbachol, beta-lactamase ratio, 5 h; at 38 µM (top of the series)
# Outline: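 Jurkat cells with NFAT-driven β-lactamase reporter and co-expressed M1 receptor, stimulated with carbachol (final 1 uM, ~EC50), compound titration, 5 h at 37 °C. CCF4 loaded 1 h at RT; 460/530 nm ratio gave %activity and AC50.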
# [13] = target: Muscarinic acetylcholine receptor M1 (Rattus norvegicus) (UniProt P08482); test: qHTS Assay for Antagonists of Acetylcholine Muscarinic M1 Receptor: Measurement of IP-One Response (AID 944); note: nearly all actives have a fitted effect of over 75% in size
# Chain of Muscarinic acetylcholine receptor M1 (Rattus norvegicus) (P08482 whole entry, looked up): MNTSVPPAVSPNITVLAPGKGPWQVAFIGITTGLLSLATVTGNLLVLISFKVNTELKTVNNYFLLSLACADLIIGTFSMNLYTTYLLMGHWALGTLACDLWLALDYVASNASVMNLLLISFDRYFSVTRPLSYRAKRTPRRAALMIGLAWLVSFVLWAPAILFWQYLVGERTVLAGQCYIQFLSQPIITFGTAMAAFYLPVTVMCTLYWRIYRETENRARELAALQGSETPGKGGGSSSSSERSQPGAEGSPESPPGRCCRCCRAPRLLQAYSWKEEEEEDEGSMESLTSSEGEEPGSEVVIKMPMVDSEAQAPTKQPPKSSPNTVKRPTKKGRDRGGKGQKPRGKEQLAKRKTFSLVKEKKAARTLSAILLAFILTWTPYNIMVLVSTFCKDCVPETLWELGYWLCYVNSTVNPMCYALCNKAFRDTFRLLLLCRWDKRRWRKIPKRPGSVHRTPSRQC
# Outline: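 IP1 accumulation measured via TR-FRET between d2-IP1 and Eu-cryptate anti-IP1 antibody after carbachol (200 nM, EC80) stimulation for 30 min; rat M1-transfected CHO cells received compound 10 min before agonist.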
# [14] = target: Pyruvate kinase (Leishmania mexicana) (UniProt Q27686); test: qHTS Validation Assay for Inhibitors of Leishmania Mexicana Pyruvate Kinase (AID 945)
# Outline: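 The enzyme is a highly purified E451W mutant of LmPYK used at 0.2 nM. It converts 0.5 mM PEP and 0.1 mM ADP over 1 h at room temperature; product ATP is quantified by luciferase luminescence relative to DMSO controls.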
# [15] = target: Pyruvate kinase PKM (Homo sapiens) (UniProt P14618); test: qHTS Assay for Activators of Human Muscle Pyruvate Kinase (AID 954; active = well fitted curve in the direction sought with a large enough effect, not every such curve was filed as active)
# Chain of Pyruvate kinase PKM (Homo sapiens) (P14618 whole entry, looked up): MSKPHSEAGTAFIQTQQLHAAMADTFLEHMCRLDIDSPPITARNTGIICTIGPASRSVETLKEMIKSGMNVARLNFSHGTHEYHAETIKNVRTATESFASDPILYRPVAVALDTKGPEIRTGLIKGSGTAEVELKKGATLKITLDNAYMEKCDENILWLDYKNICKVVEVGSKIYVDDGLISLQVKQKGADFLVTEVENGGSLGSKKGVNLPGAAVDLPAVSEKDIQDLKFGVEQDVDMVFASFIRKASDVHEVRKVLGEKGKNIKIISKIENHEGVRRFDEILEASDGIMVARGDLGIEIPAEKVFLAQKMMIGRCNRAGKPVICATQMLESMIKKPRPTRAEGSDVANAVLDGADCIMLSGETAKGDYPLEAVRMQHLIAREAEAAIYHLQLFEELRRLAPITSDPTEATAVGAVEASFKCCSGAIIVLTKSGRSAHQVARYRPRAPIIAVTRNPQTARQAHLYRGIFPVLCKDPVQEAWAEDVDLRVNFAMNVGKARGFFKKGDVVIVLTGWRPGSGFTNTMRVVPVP
# Outline: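 PKM2, human, >95% pure, 0.1 nM; PEP 0.5 mM (Km), ADP 0.1 mM; 50 mM imidazole pH 7.2, 50 mM KCl, 0.01% Tween 20, 0.05% BSA; 1 h RT; luciferase luminescence readout.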
# [16] = target: Alpha-galactosidase (Coffea arabica) (UniProt Q42656); test: Counterscreen for Glucocerebrosidase Inhibitors: qHTS Assay for Coffee Bean alpha-Galactosidase at pH 4.5 (AID 957)
# Chain of Alpha-galactosidase (Coffea arabica) (Q42656 whole entry, looked up): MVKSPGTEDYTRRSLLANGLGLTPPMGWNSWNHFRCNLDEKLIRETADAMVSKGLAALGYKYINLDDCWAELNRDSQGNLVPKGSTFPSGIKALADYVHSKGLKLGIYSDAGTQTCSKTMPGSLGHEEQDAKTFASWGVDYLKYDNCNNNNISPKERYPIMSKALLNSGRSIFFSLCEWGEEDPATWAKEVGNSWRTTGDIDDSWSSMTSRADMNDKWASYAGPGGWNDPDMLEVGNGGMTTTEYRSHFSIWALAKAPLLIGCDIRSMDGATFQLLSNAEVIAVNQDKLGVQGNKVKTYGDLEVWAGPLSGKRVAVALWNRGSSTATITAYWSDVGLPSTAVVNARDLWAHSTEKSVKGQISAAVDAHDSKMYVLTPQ
# Outline: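 Fluorogenic qHTS at pH 4.5 (citrate buffer with Tween-20): 2 nM enzyme, 80 uM 4-MU-alpha-galactoside substrate, compound titrated 0.7 nM to 77 uM, 20 min room temperature. Glycine/NaOH stop; 4-MU read Ex 365/Em 440; Hill-equation AC50 against no-enzyme and enzyme controls.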
# [17] = target: Alpha-galactosidase A (Homo sapiens) (UniProt P06280); test: Counterscreen for Glucocerebrosidase Inhibitors: qHTS Assay for Human alpha-Galactosidase at pH 4.5 (AID 992)
# Chain of Alpha-galactosidase A (Homo sapiens) (P06280 whole entry, looked up): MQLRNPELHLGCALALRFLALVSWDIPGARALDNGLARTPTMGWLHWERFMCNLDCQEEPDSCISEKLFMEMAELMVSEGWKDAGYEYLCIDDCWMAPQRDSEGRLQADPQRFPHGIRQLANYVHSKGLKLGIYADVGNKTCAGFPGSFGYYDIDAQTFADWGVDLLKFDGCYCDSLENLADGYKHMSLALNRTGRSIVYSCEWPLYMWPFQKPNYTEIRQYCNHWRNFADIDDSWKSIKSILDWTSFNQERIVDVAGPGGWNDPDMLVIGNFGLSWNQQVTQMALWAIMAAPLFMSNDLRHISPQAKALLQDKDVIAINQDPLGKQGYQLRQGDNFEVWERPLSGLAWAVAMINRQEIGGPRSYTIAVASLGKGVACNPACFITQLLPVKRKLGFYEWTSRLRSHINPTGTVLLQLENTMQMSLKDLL
# Outline: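 Fluorogenic 4-MU alpha-D-galactoside (80 uM) hydrolysis, 2 nM enzyme, pH 4.5 citrate buffer + 0.005% Tween-20; 20 min RT; NaOH/glycine pH 10 stop; Ex365/Em440. Compounds titrated 0.7 nM–77 uM; Hill-equation AC50.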
# [18] = target: alpha-glucosidase (Oryza sativa, rice) (UniProt Q653V4); test: Counterscreen for Glucocerebrosidase Inhibitors: qHTS Assay for Rice alpha-Glucosidase at pH 5.0 (AID 997)
# Outline: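 Endpoint fluorogenic assay at pH 5.0: compounds (0.7 nM to 77 uM) titrated against 4 nM rice enzyme and 400 uM 4-MU-alpha-glucoside for 20 min at room temperature; NaOH/glycine stop, read ex 365/em 440 nm, Hill-fitted AC50.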
# [19] = target: Cytochrome P450 3A4 (Homo sapiens) (UniProt P08684); test: qHTS Assay for Inhibitors and Substrates of Cytochrome P450 3A4 (AID 884); note: nearly all actives have a fitted effect of over 50% in size
# Outline: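 Luminescent readout of luciferin produced by CYP3A4 (20 nM) dealkylation of Luciferin-PPXE, 25 uM (its KM). NADPH-driven reaction ran 60 min at RT after 10 min compound preincubation; data scaled to 57 uM ketoconazole as 100% inhibition.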
# [20] = Confirmation and Secondary Assay for Modulators of Hemoglobin Beta Chain Splicing at IVS2 654 locus (AID 910);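 note: HeLa cells stably carrying EGFP split by mutant beta-globin IVS2-654 intron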
# Outline: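 HeLa cells stably expressing EGFP interrupted by β-globin IVS2-654 intron, seeded overnight in Opti-MEM/2% FCS, then treated 2 days at 37 °C. Restored splicing read as total peak GFP intensity per well by laser scanning cytometry (488 nm excitation, 500–520 nm emission); 500 nM antisense PNA as control.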
# [21] = Confirmation and Secondary Assay for Modulators of Hemoglobin Beta Chain Splicing at IVS2 705 locus (AID 930);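 note: HeLa cells stably expressing the EGFP-705 splicing reporter; GFP fluorescence per well restored by corrected splicing of the IVS2-705 intron in EGFP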
# Outline: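 Splice-correction reporter: EGFP cDNA split by beta-globin intron 2 bearing the 705 mutation, stably in HeLa. Compound incubation 2 days, 37C; fluorescent objects 5-250 µm summed per well.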
# [22] = measured here: cell count channel max response
# [23] = measured here: lipid channel max response
smiles,measurement,setting,value
N[C@@H](CCCCP(=O)(O)O)C(=O)O,Potency,[1],> 46 µM (inactive)
same,outcome,[2],inactive
same,Potency,[3],inactive
same,"activity change, negative = inhibition",[4],0.372% (inactive)
same,max response,[4]; [22],-29.3%
same,max response,[4]; [23],-29%
same,Potency,[5],inactive
same,Potency,[6],inactive
same,Potency,[7],inactive
same,Potency,[8],inactive
COC(=O)/C=C\C(=O)N[C@@H]1CC[C@@]2(O)[C@H]3Cc4ccc(O)c5c4[C@@]2(CCN3CC2CC2)[C@@H]1O5,Potency,[1],> 46 µM (inactive)
same,Potency,[9],> 46 µM (inactive)
same,outcome,[2],inactive
same,Potency,[3],inactive
same,"activity change, negative = inhibition",[4],-0.127% (inactive)
same,max response,[4]; [22],-6.87%
same,max response,[4]; [23],-10.5%
same,Potency,[5],inactive
same,Potency,[6],inactive
same,Potency,[7],inactive
same,Potency,[8],inactive
CC[C@]1(C2=NCCN2)Cc2ccccc2O1,outcome,[10],inactive
same,Potency,[11],inactive
same,"activity change, negative = inhibition",[12],-18.1% (inactive)
same,outcome,[2],inactive
same,Potency,[3],inactive
same,Potency,[13],inactive
same,outcome,[14],inactive
same,outcome,[15],inactive
same,outcome,[16],inactive
same,outcome,[17],inactive
same,outcome,[18],inactive
same,"activity change, negative = inhibition",[4],2.09% (inactive)
same,max response,[4]; [22],4.62%
same,max response,[4]; [23],7.07%
same,Potency,[6],inactive
same,Potency,[7],inactive
same,Potency,[8],inactive
O=C(O)[C@H]1[C@H]2CN[C@H](C(=O)O)[C@H]21,Potency,[11],31.6 µM (active)
same,Potency,[1],> 46 µM (inactive)
same,Potency,[9],> 46 µM (inactive)
same,outcome,[2],inactive
same,Potency,[3],inactive
same,"activity change, negative = inhibition",[4],-5.1% (inactive)
same,max response,[4]; [22],-11.8%
same,max response,[4]; [23],-16.1%
same,Potency,[6],inactive
same,Potency,[7],inactive
same,Potency,[8],inactive
CC(C)[C@@H]1CN[C@H](C(=O)O)[C@@H]1CC(=O)O,Potency,[1],> 46 µM (inactive)
same,Potency,[9],> 46 µM (inactive)
same,outcome,[2],inactive
same,"activity change, negative = inhibition",[4],5.36% (inactive)
same,max response,[4]; [22],14.8%
same,max response,[4]; [23],17.2%
same,Potency,[5],inactive
same,Potency,[6],inactive
same,Potency,[7],inactive
same,Potency,[8],inactive
c1cncc(C2CCCCN2)c1 (stereo not drawn),Potency,[19],inactive
same,Potency,[20],inactive
same,outcome,[21],inactive
same,"activity change, negative = inhibition",[4],4.14% (inactive)
same,max response,[4]; [22],15%
same,max response,[4]; [23],20.8%
same,Potency,[5],inactive
same,Potency,[7],inactive
same,Potency,[8],inactive
